Results reported in PubChem BioAssay (EPA / NIEHS).
Calls of active or inactive are those of the source. How the source made its calls: active means hit-call score of the fitted dose curve at least 0.9, where 1 is the maximum; inactive means score below 0.9.

Molecular target: Hypoxia-inducible factor 1-alpha (Homo sapiens) (UniProt Q16665)
Assay: ATG_HIF1a_CIS: Attagene CIS-FACTORIAL HepG2 Assay for human Hypoxia Inducible Factor 1 (HIF1A) (AID 2282951)
Settings: HepG2 Attagene cis-factorial HIF1a reporter transcription; actives raise or lower the signal
Protocol: ATG_CIS is a cell-based, multiplexed-readout assay that uses HepG2, a human liver cell line, with measurements taken at 24 hours after chemical dosing in a 24-well plate.ATG_HIF1a_CIS is one of 52 assay component(s) measured or calculated from the ATG_CIS assay. It is designed to make measurements of mRNA induction, a form of inducible reporter, as detected with fluorescence intensity signals by Reverse transcription polymerase chain reaction (RT-PCR) and Capillary electrophoresis technology.Data from the assay component ATG_HIF1a_CIS was analyzed into 1 assay endpoint. This assay endpoint, ATG_HIF1a_CIS, was analyzed with bidirectional fitting relative to DMSO as the negative control and baseline of activity. Using a type of inducible reporter, measures of mRNA for gain or loss-of-signal activity can be used to understand the reporter gene at the transcription factor-level as they relate to the gene HIF1A. Furthermore, this assay endpoint can be referred to as a primary readout, because this assay has produced multiple assay endpoints where this one serves a reporter gene function. To generalize the intended target to other relatable targets, this assay endpoint is annotated to the dna binding intended target family, where the subfamily is basic helix-loop-helix protein.
Human liver HepG2 cells are transiently transfected with multiple reporter transcription units (MRTUs) in 6-well plates using FuGene 6 reagent (Roche; 3 ml FuGene/1 mg DNA). The MRTU constructs are regulated by a cis-regulating element (promoter). […] A major difference between the CIS and TRANS system is that in CIS activities of endogenous TFs are measured, whereas the TRANS assay evaluates changes in activities of exogenous, chimeric NR-Gal4 proteins. […] At the end of 24 hour incubation, total RNA was isolated using TriZol reagent (Invitrogen). The isolated RNA is then reverse-transcribed using oligo(dT) primer and Mo-MLV reverse transcriptase (Invitrogen) with DNAse I (Ambion) treatment for 30 min. The one-tenth of the produced cDNA was amplified by PCR using Taq DNA polymerase (Invitrogen) and two reporter sequence-specific primers. The PCR products were fluorescently labeled by primer extension with 6-arboxyfluorescein (6-FAM) 5'-labeled reporter sequence-specific primer (2 min at 95 C, 20 s at 68 C and 10 min at 72 C) and these products were digested with 5U of HpaI (New England Biolabs) for 2h at 37 C. The fragments were purified using Qiaquick PCR columns (Qiagen), analyzed on an ABI 3130xL genetic analyzer (Applied Biosystems) with peak positions identified by using a set of X-rhodamine (ROX)-labeled MapMarker1000 molecular weight standards (BioVentures). The raw capillary electrophoresis data was processed using Attagraph software (Attagene).

Chain of Hypoxia-inducible factor 1-alpha (Homo sapiens) (Q16665 whole entry, looked up): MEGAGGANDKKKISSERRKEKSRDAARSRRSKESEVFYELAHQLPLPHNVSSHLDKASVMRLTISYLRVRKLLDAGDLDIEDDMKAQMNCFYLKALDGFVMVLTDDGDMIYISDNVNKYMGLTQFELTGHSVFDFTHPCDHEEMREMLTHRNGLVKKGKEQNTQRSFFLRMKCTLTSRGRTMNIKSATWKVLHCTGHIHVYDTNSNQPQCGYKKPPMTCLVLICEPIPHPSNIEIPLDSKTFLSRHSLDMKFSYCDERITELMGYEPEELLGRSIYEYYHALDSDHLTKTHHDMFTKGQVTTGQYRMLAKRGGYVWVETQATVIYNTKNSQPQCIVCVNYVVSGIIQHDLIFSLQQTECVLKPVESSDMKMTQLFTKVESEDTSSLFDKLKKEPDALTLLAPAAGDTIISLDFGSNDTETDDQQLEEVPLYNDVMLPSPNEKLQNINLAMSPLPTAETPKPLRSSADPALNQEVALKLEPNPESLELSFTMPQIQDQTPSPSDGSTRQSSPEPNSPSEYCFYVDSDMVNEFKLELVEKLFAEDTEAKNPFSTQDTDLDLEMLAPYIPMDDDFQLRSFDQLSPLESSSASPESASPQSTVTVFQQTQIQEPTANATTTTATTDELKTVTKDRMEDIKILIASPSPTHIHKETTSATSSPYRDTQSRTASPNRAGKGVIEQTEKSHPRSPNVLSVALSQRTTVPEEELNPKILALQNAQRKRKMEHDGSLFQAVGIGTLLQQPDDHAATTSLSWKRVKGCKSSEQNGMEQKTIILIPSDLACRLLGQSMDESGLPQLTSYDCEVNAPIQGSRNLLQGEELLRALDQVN

SMILES | outcome | AC50
CN(C)c1ccc(Cc2ccc(N(C)C)cc2)cc1 | inactive | 
Cc1ccc(C)c(O)c1 | inactive | 
Cn1c(=O)c2c(ncn2C)n(C)c1=O | inactive | 
CC(C)CC(C)(O)C#CC(C)(O)CC(C)C (stereo not given) | inactive | 
CC(C)=CCCC(C)=CC=O |  | 100 µM (active)
Clc1nc(Cl)c(Cl)c(Cl)c1Cl | inactive | 
Cc1c(-c2cccnc2)c2ccccc2n1CCCCC(=O)O | inactive | 
CCC(C)(C)C(=O)O[C@H]1C[C@@H](C)C=C2C=C[C@H](C)[C@H](CC[C@@H]3C[C@@H](O)CC(=O)O3)[C@H]21 | inactive | 
CCOc1cccc(-n2cc(C(=O)N3CCN(c4cc(C(=O)O)c5ccccc5c4)CC3)nc2-c2ccc(C)cc2)c1 |  | 6.55 µM (active)
COC(=O)c1ccccc1O | inactive | 
Cc1[nH]cnc1C[C@H]1CCc2c(C)c3ccccc3n2C1=O |  | 20.7 µM (active)
CC/C(=C\C(=N/O)C(N)=O)C(C)[N+](=O)[O-] (stereo not given) | inactive | 
CC(=O)OCCC(C)C | inactive | 
CCCCCCCCCCCCc1ccccc1 | inactive | 
Nc1ccc(Nc2ccccc2)cc1 | inactive | 
CCCCCCCCCCCCCCCO | inactive | 
CNCc1ccc(NC(=O)c2c[nH]c3c2C(=O)CCC3)cc1 | inactive | 
CCOCCO | inactive | 
O=P(OC(CCl)CCl)(OC(CCl)CCl)OC(CCl)CCl |  | 36.3 µM (active)
CC(=O)c1ccc2c(c1)[C@H](NC(=O)c1ccc(F)cc1)[C@@H](O)C(C)(C)O2 | inactive | 

SMILES | outcome | AC50
O=C(CCCCCCCCc1cccnc1)N1CCC(C=C(c2ccccc2)c2ccccc2)CC1 |  | 1.37 µM (active)
O=c1[nH]c2ccc(S(=O)CCN3CCC(Cc4ccc(F)cc4)CC3)cc2o1 (stereo not given) | inactive | 
C1N2CN3CN1CN(C2)C3 | inactive | 
C=CC(=C)CCC=C(C)C | inactive | 
C=CCCCCCCCCC(=O)O | inactive | 
CCn1nc(Cc2ccccc2)cc1C1CCN(C[C@H]2C[C@H](N(C)[C@@H](C(=O)O)C(C)C)C[C@@H]2c2cccc(F)c2)CC1 |  | 26.6 µM (active)
Cc1ccc(N)cc1O | inactive | 
COCCOc1cc2cc(C(=O)NC3CCN(C(C)C)CC3)n(CC(=O)Nc3ccc(Cl)cn3)c2cn1 |  | 26.2 µM (active)
CC(C)CCCCCCOC(=O)c1ccc(C(=O)OCCCCCCC(C)C)c(C(=O)OCCCCCCC(C)C)c1 | inactive | 
CC(C)CCCCCCCOC(=O)CCCCC(=O)OCCCCCCCC(C)C | inactive | 
O=C(O)CC(O)C(=O)O (stereo not given) | inactive | 
CCCCC(CC)COC(=O)CCCCCCCCC(=O)OCC(CC)CCCC (stereo not given) | inactive | 
O=C(O)c1cccc(N(Cc2cccnc2)c2ccc(OC(F)F)c(OC(F)F)c2)c1 | inactive | 
CCOC(=O)CC(CC(=O)OCC)(OC(C)=O)C(=O)OCC | inactive | 
O=c1n(CC2CO2)c(=O)n(CC2CO2)c(=O)n1CC1CO1 (stereo not given) | inactive | 
CCOCCOCCOCCO | inactive | 
O=C(OC[C@H]1O[C@@H](OC(=O)c2cc(O)c(O)c(OC(=O)c3cc(O)c(O)c(O)c3)c2)[C@H](OC(=O)c2cc(O)c(O)c(OC(=O)c3cc(O)c(O)c(O)c3)c2)[C@@H](OC(=O)c2cc(O)c(O)c(OC(=O)c3cc(O)c(O)c(O)c3)c2)[C@@H]1OC(=O)c1cc(O)c(O)c(OC(=O)c2cc(O)c(O)c(O)c2)c1)c1cc(O)c(O)c(OC(=O)c2cc(O)c(O)c(O)c2)c1 |  | 6.05 µM (active)
Nc1cccc(N)c1 | inactive | 
On1ccccc1=S | inactive | 
COc1ccc2sc(C(=O)Nc3nnn[nH]3)c(OC(C)C)c2c1 |  | 149 µM (active)
